PubChem BioAssay AID1851 (National Center for Advancing Translational Sciences (NCATS), 2009)
Several values for one entry are separate records, joined by “and”; a condition that tells them apart may be missing. Equal entries are not always repeated. Screen size: about 16,000 compounds; about 4,000 (25%) were called active. Another 26% or so got no clear call; they are omitted. Calls follow the shape of the dose curve; as a rule, active = well fitted curve in the direction sought with a large enough effect; inconclusive = small, poorly fitted or top-dose-only effect, or effect the other way; inactive = no such curve, though single readings can be large or run the other way. A selection follows. More than one record can exist for a structure, and the calls need not agree. Square brackets hold non-standard residues; d marks the D form. Peptide text beside a SMILES is read from it. * marks the point of attachment. ξ: configuration not given here. Cbz = O=C(OCc1ccccc1)*; PhAc = O=C(Cc1ccccc1)*; OBn = c1ccc(CO*)cc1; ξP = O=C(O)C1CCCN1

What follows are compounds tested against Cytochrome P450 2C9 (Homo sapiens) (UniProt P11712) (assay: Cytochrome panel assay with activity outcomes). Details: recombinant CYP, pro-luciferin dealkylation, luminescence, p450-cyp2c9; series mostly up to 57.1 µM.
Chain of Cytochrome P450 2C9 (Homo sapiens) (P11712 whole entry, looked up): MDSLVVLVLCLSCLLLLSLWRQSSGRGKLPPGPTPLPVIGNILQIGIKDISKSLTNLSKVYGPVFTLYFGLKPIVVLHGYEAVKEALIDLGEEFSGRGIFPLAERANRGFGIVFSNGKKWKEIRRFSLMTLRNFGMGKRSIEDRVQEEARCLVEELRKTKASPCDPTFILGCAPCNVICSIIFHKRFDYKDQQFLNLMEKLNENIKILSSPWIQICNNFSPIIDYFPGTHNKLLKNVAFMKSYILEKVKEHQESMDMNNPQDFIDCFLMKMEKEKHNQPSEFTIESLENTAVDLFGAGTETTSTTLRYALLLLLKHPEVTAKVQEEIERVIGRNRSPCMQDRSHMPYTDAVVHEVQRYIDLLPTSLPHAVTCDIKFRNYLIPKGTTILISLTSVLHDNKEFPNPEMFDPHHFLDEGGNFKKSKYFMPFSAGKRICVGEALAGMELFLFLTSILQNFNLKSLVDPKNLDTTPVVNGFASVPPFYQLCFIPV
% is scaled to controls: 0 for no effect and ±100 for the full control effect.

SMILES	AC50	activity, negative = inhibition
O=C1[C@H]2[C@H]3[C@H](O)[C@H](O)C/C(=N/OC[C@@H](O)COCc4ccco4)[C@H]3CC[C@@H]2C(=O)N1C[C@@H]1CCCO1		7.75% [at 11.4 µM] (inactive)
c1ccc2c[n+](Cc3ccnc4ccccc34)ccc2c1		-6.16% [at 11.4 µM] (inactive)
Cc1ccc(NC(=O)NNC(=O)C2CC(c3cccnc3)=NO2)cc1 (centres undefined)	inactive	
CC(C)N=C(N)/N=C(\N)Nc1ccc(Cl)cc1	inactive	
NC1(C(=O)O)C[C@@H](C(=O)O)[C@H](C(=O)O)C1	inactive	
O=C1CC2(CCCC2)CC(=O)N1CCCCNC[C@H]1COc2ccccc2O1	inactive	
Cc1ccccc1[C@@H](OCCN(C)C)c1ccccc1	inactive	
O=C(CCc1ccc(S(=O)(=O)NC2CCCCC2)cc1)N(Cc1ccccc1)Cc1ccccc1	1 µM (active)	
O=C(O)/C=C\C(=O)Nc1ccc2c(c1)C(=O)c1cc(F)ccc1-2		-23.6% [at 11.4 µM] (inactive)
c1ccc(C[n+]2cccc(-c3cc4ccccc4[nH]3)c2)cc1		-9.64% [at 11.4 µM] (inactive)
COc1ccc(C(=O)N2CCC3(CC2)CN(Cc2ccc(C#N)cc2)C3)cc1	inactive	
COC(=O)c1nnn(Cc2ccccc2)c1N	inactive	
COc1ccc(CCNc2nc(-c3cccnc3)cs2)cc1OC	2.51 µM (active)	
CCOC(=O)N1CCC(NC(=O)CCC(=O)N2CCOc3ccccc32)CC1	inactive	
CCOc1ccccc1CNCCN1CCOCC1	inactive	
CC1=C(CC(=O)O)c2cc(F)ccc2/C1=C\c1ccc(S(C)=O)cc1 (centres undefined)	inactive and 12.6 µM (active)	
CC(=O)NCCc1ccc(O)c(O)c1	inactive	
N[C@H](C(=O)O)[C@@H](O)c1cnc[nH]1		20.3% [at 11.4 µM] (inactive)
O=C(NC(=S)N(Cc1ccccc1)Cc1ccccc1)c1ccccc1F	0.891 µM (active)	
O=C(CNC(=O)OCc1ccccc1)NCC(=O)N1CCCC1C(=O)OCc1ccccc1 (stereo not drawn) (Cbz-Gly-Gly-[ξP]-OBn)	inactive	
CSc1nc2c(c(C(F)(F)F)n1)CC(C)CC2 (centres undefined)	inactive	
Cc1ccc(Nc2nc(Cl)nc(N(C)C#N)n2)cc1	15.8 µM (active)	
Cc1ccc(OC(=O)c2ccc(N3CCOCC3)c([N+](=O)[O-])c2)cc1	14.1 µM (active)	

SMILES	AC50	activity, negative = inhibition
COc1ccc(C(=O)NC(=S)NC(C)(C)C)cc1Br	10 µM (active)	
N=C(N)SCCc1ccncc1		6.27% [at 11.4 µM] (inactive)
NC(=O)c1ccccc1-c1nc(-n2ccnc2)c2ccccc2n1		8.72% [at 2.29 µM] (inactive)
COC(=O)C1=C(C)NC2=C(C(=O)CCC2)C1c1cn(Cc2ccc(Cl)cc2Cl)nc1-c1ccccc1 (centres undefined)	1 µM (active)	
CO[C@@H]1COC(=O)CCC[C@@H](C)[C@H](OC)COC(=O)CCC[C@H]1C		-7% [at 11.4 µM] (inactive)
CC(C)(C)NC[C@H](O)COc1cccc2c1CCC(=O)N2	inactive	
CC(=O)Nc1ccc(-c2cc(C(=O)O)c3cc4ccccc4cc3n2)cc1		4.42% [at 11.4 µM] (inactive)
C=C(NC(=O)C(=C)NC(=O)c1csc(C2=N[C@@H]3c4csc(n4)[C@@H]4NC(=O)c5csc(n5)[C@@H]([C@](C)(O)[C@H](C)O)NC(=O)[C@@H]5CSC(=N5)/C(=C/C)NC(=O)[C@@H]([C@H](C)O)NC(=O)c5csc(n5)[C@]3(CC2)NC(=O)[C@@H](C)NC(=O)C(=C)NC(=O)[C@@H](C)NC(=O)[C@@H]([C@@H](C)CC)N[C@H]2C=Cc3c([C@H](C)O)cc(nc3[C@@H]2O)C(=O)O[C@H]4C)n1)C(N)=O	inactive	
COC(=O)c1cc2n(n1)CCN(Cc1ccccc1F)C2=O	10 µM (active)	
CCC(Sc1nc(C)cc(=O)[nH]1)C(=O)Nc1nc2c(s1)CCCC2 (centres undefined)	7.94 µM (active)	
COc1ncc2nc(C)c(=O)n(-c3ccccc3)c2n1	inactive	
O=c1c(-c2cccs2)nc2cnc(N3CCNCC3)nc2n1Cc1cccs1	12.6 µM (active)	
Cc1ccccc1Oc1ccc(-c2nc(N)nc(N)n2)cc1	8.91 µM (active)	
C[C@H](Nc1ncnc2sc3c(c12)CCC3)C(=O)O	inactive	
CCOc1ccc(CC(=O)Nc2sc(Cc3ccccc3)c(C)c2C(N)=O)cc1OCC	inactive	
c1ccc2c(c1)CCCc1cc(NCCN3CCOCC3)nnc1-2	inactive	
Cn1cc(C(=O)OCC2CCN(CCNS(C)(=O)=O)CC2)c2ccccc21	inactive	
COC(=O)[C@@H]1C[C@H]1[C@@H](NC(=O)c1cccnc1)c1ccccc1	inactive	
Cc1nc2ncnn2c(C)c1CCC(=O)Nc1ccc(S(=O)(=O)N2CCCCCC2)cc1	3.16 µM (active)	
CC(=O)n1c(COS(C)(=O)=O)nc2ccccc21		-7.23% [at 11.4 µM] (inactive)
CN=C(NC#N)Nc1ccc(C2=NNC(=O)C[C@@H]2C)cc1	inactive	
CS(=O)(=O)Nc1ccc([N+](=O)[O-])cc1Oc1ccccc1	3.16 µM (active)	
Brc1ccc2ncnc(Nc3cccc4ccccc34)c2c1	2.51 µM (active)	

SMILES	AC50	activity, negative = inhibition
O=C(CNC(=O)Cc1ccccc1)NCC(=O)OCc1ccccc1 (PhAc-Gly-Gly-OBn)	inactive	
CCCCc1ccc2nc(NC(=O)OC)[nH]c2c1		1.99% [at 25.6 µM] (inactive)
NC[C@@H]1O[C@H](C23CC4CC(CC(C4)C2)C3)Cc2c1ccc(O)c2O	inactive	
COc1ccc(O)c(/C=N/NC(=O)CSc2nnc(C)n2-c2ccccc2)c1	inactive	
CSc1nncc(/C(C)=N\Nc2ccccc2)n1	4.47 µM (active)	
Cc1ccccc1-c1nc(N2CCNCC2)c2ccccc2n1		0.671% [at 2.29 µM] (inactive)
O=S(=O)(O)c1ccc2c(N=Nc3cccc4ccccc34)c(O)c(S(=O)(=O)O)cc2c1		-3.82% [at 11.4 µM] (inactive)
CCCCOC(=O)Nc1nc2ccccc2s1	inactive	
O=c1[nH]c(=S)c2[nH]c(=O)n(-c3ccccc3)c2[nH]1		-16.7% [at 11.4 µM] (inactive)
COc1cccc(C(CC(=O)Nc2cccc3ccccc23)NC(=O)c2ccccc2)c1 (centres undefined)	0.251 µM (active)	
COc1ccccc1CN1CC[C@@]2(CCCN(C(C)=O)C2)C1	inactive	
COc1cccc(C2=CC(c3ccccc3)n3nnnc3N2)c1 (centres undefined)	0.501 µM (active)	
COc1ccc2c(c1)c(=O)oc1c(C)c(OCC(=O)N3CCc4ccccc4C3)ccc12	1 µM (active)	
O=C(O)C[C@H](S)C(=O)O		10.9% [at 11.4 µM] (inactive)
COc1cccc(-c2ccc3ncnc(N(C)C)c3c2)c1		-9.73% [at 2.29 µM] (inactive)
COC(=O)N1CCC2(CC1)CN(c1ccccc1)C2	inactive	
Cc1ccc(NC(=O)c2c(C(F)(F)F)nn(C)c2SCc2cccc(C(F)(F)F)c2)cc1C	0.891 µM (active)	
C[N+](C)(C)CC(=O)O	inactive	
Cc1ccc(SCc2[nH]nc3c2C(C(C)C)C(C#N)=C(N)O3)cc1 (centres undefined)	7.08 µM (active)	
CC(C)(S)[C@H](N)C(=O)O		3.44% [at 11.4 µM] (inactive)
N#Cc1cccc(-c2nc3cnc(Oc4cccc(Cl)c4)nc3n(C3CC3)c2=O)c1	3.16 µM (active)	
CCC(=O)Nc1ccc2c(c1)C(=O)c1ccccc1C2=O	3.16 µM (active)	
COc1ccc(C[C@@H]2c3cc(OC)c(OC)cc3CC[N@+]2(C)CCC(=O)OCCCCCOC(=O)CC[N@@+]2(C)CCc3cc(OC)c(OC)cc3[C@H]2Cc2ccc(OC)c(OC)c2)cc1OC	inactive	

SMILES	AC50	activity, negative = inhibition
CCc1cc2c(nc1CC)CCN(CC/C(C)=N/OC[C@@H](O)COCc1ccco1)C2		17.1% [at 11.4 µM] (inactive)
CCOc1ccc2c(ccc(/C=C\c3cc(C)c4cccnc4c3O)[n+]2C)c1		5.89% [at 11.4 µM] (inactive)
O=C(Nc1ccccc1)OC[C@H](CN1CCCCC1)OC(=O)Nc1ccccc1		-19.8% [at 25.6 µM] (inactive)
CCOC(=O)Cc1csc(NC(=O)CCCCCN2C(=O)c3ccccc3C2=O)n1	1.26 µM (active)	
CNC(=S)NNC(=O)c1sccc1OCc1ccc(C)cc1	inactive	
COc1ccccc1-c1nc(N2CCOCC2)c2ccccc2n1		8.77% [at 2.29 µM] (inactive)
CCc1ccccc1NC(=O)CSc1nc(-c2ccccc2)nn1C(=O)c1cccc([N+](=O)[O-])c1	0.447 µM (active)	
CCOC(=O)c1c2c(n3ccccc13)C(=O)c1ccccc1C2=O		-20.1% [at 11.4 µM] (inactive)
CN(Cc1ccco1)c1ccnc(-c2ccoc2)n1		27.8% [at 2.29 µM] (inactive)
CCOC(=O)c1ccc(Cl)c(NC(=O)c2ccc(-c3ccccc3)cc2)c1	inactive	
CC(=O)NC1(c2ccc(F)cc2)CCN(C(=O)Nc2ccc(F)cc2F)CC1	inactive	
COc1ccc(CNc2nc3ccccc3n2Cc2ccccc2)cc1OC	8.91 µM (active)	
COc1ccc(COC(=O)N/N=C2/C[C@@H](O)[C@@H](O)[C@@H]3[C@@H]4C(=O)N(c5cccc(Oc6ccccc6)c5)C(=O)[C@H]4CC[C@@H]23)cc1		-7.36% [at 11.4 µM] (inactive)
COc1ccc(NC(=O)N2CC[C@@]3(CCCN(C(=O)c4cccc(F)c4)C3)C2)cc1	inactive	
COc1cccc2[nH]c3c(N4CC(C)CC(C)C4)ncnc3c12 (centres undefined)	10 µM (active)	
COc1ccc2nc3oc(C(=O)NCc4cccs4)cc3cc2c1	inactive	
COc1cccc2c1C(=N)c1c(O)c3c(c(O)c1C2=O)C[C@](O)(C(C)=O)C[C@@H]3O[C@H]1C[C@H](N)[C@@H](O)[C@H](C)O1		-16.6% [at 11.4 µM] (inactive)
O=C(O)C(Cl)(c1ccccc1)c1ccccc1		-22.8% [at 11.4 µM] (inactive)
COc1cc2c3cc1Oc1cc(ccc1O)C[C@@H]1c4c(cc(OC)c(O)c4Oc4ccc(cc4)C[C@H]3[N+](C)(C)CC2)CC[N+]1(C)C		4.34% [at 11.4 µM] (inactive)
Cc1ccccc1/C=N\NC(=O)c1csnn1	inactive	
